The record followed here is paper PMC4878873.

In this test the target is COP9 signalosome complex subunit 4 (UniProt Q9BT78). In words: cross-link between two proteins; cross-linking mass spectrometry.

E3 ubiquitin-protein ligase RBX1, P62877, sequence (P62877 whole entry): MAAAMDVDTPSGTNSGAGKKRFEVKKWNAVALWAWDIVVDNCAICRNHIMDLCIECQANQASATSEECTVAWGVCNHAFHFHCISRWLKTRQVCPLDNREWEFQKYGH

For the substance “E3 ubiquitin-protein ligase RBX1, P62877”, the “listed as a hit” value is “yes”.
